# Reference: PubChem BioAssay (NCATS)
# Inconclusive results are not listed. Activity calls are given as the source filed them. Calls follow the shape of the dose curve; as a rule, active = well fitted inhibition curve with a large enough effect; inconclusive = small, poorly fitted or top-dose-only effect; inactive = no such curve, though single readings can be large or run the other way.
# Test: qHTS Screen of the MIPE 4.0 Collection Against Ewings Sarcoma (TC71) (AID 1259253); also: nearly all actives have a fitted effect of over 40% in size
# Conditions: TC71 Ewing sarcoma viability, CellTiter-Glo, 48 h; series mostly up to 45.8 µM
# From the text: There is a large unmet medical need for treatments for Ewing sarcoma, a pediatric sarcoma. We sought to identify compounds that inhibited Ewing sarcoma cells in vitro with the goal to then test promising drugs in two drug combinations in vitro to look for synergistic drug combinations. Promising combinations would then proceed to additional validation, including in vivo testing.
# Using the NCATS developed oncology compound library called the Mechanism of Interrogation Plate (MIPE), four Ewing sarcoma cell lines were evaluated (TC32, TC71, RDES, EW8). Compounds, in a 12-point titration series, were incubated with cells for 48 hours and the read out was cell viability (CellTiter-Glo from Promega). These initial experiments were used to select appropriate concentrations of each single agent for subsequent two-drug matrix combinations such that the concentrations in the matrices would span both activity and non-activity.
# Cells, in the log phase of growth, were seeded in 5 uL of RPMI plus 5% FBS, […] L-glutamine, 100 U/ml penicillin and 100 ug/ml streptomycin into 1536-well solid-bottom white tissue culture treated Greiner Bio One Plates (789173-F) using a MultiDrop Combi (Thermofisher Scientific) dispenser and a small sterile cassette. One column was media alone to be used as a :"no cells" control. The plates were then covered with sterilized stainless steel gasketed lids from Kalypsys. After allowing cells to attach for 4 hours, 23 nL of test compound or control (negative control DMSO and positive control 9.2 uM Bortezomib-final) were added from a 1536-well polypropylene compound source plate to each well using a 1536 head pin tool from Kalypsys. Cells were then incubated for 48 hours at 37C, 95% relative humidity and 5% CO2. After 48 hours, plates were removed from the incubator and 3 uL of CellTiter-Glo (Promega) was added using an Aurora Flying Reagent Dispenser Bioraptor. Plates were incubated at room temperature for 10 minutes prior to reading the luminescence on the Viewlux (PerkinElmer). The relative luciferase units are used to calculate the percent activity using the activity of DMSO in the cells and no cells columns for normalization of no inhibition and full inhibition respectively.
# Potency is read from the fitted curve at half-maximal effect.
row,SMILES,Potency
1,CC(C)(C)OC(=O)Nc1ccc(-c2cc(C(=O)NCCCCCCC(=O)NO)no2)cc1,2.96 µM (active)
2,COc1cc2c(Oc3ccc4[nH]c(C)cc4c3F)ncnc2cc1OCCCN1CCCC1,23.5 µM (active)
3,COc1ccc(C=Cc2cc(OC)c(OC)c(OC)c2)cc1O,inactive
4,C=C1C(=CC=C2CCC[C@]3(C)[C@@H]([C@H](C)C=C[C@H](C)C(C)C)CC[C@@H]23)C[C@@H](O)C[C@@H]1O,0.743 µM (active)
5,Nc1nc(NCCNc2ncc(-n3ccnc3)c(-c3ccc(Cl)cc3Cl)n2)ccc1[N+](=O)[O-],inactive
6,O=C(Cc1ccc(-c2ccc(OCCN3CCOCC3)cc2)cn1)NCc1ccccc1,0.0372 µM (active)
7,O=C(O)[C@H](Cc1c[nH]c2ccccc12)N1C(=O)c2ccccc2C1=O,inactive
8,CCCCN1CCC(CNC(=O)c2c3n(c4ccccc24)CCCO3)CC1,9.35 µM (active)
9,C=CC(=O)Nc1cccc(Oc2nc(Nc3ccc(N4CCN(C)CC4)cc3)ncc2Cl)c1,14.8 µM (active)
10,NCC(=O)Nc1ccc(-n2nc(C(F)(F)F)cc2-c2ccc3c(ccc4ccccc43)c2)cc1,4.18 µM (active)
11,OCc1ccc(-c2ccc(-c3ccc(CO)s3)o2)s1,26.4 µM (active)
12,CCOc1cc2ncc(C#N)c(Nc3ccc(F)c(Cl)c3)c2cc1NC(=O)C=CCN(C)C,0.132 µM (active)
13,COc1ccc(OC)c(-c2nnc3ccc(-c4ccc(OC)c(O[C@@H]5CCOC5)c4)nn23)c1,16.6 µM (active)
14,CC=C1NC(=O)[C@H]2CSSCCC=C[C@H](CC(=O)N[C@H](C(C)C)C(=O)N2)OC(=O)[C@H](C(C)C)NC1=O,0.0209 µM (active)
15,Cc1c(NC(=O)OC[C@@H]2COCCN2)cn2ncnc(Nc3ccc4c(cnn4Cc4cccc(F)c4)c3)c12,1.05 µM (active)
16,CNC(=O)c1c(F)cccc1Nc1nc(Nc2cc3c(cc2OC)CCN3C(=O)CN(C)C)nc2[nH]ccc12,20.9 µM (active)
17,CN(C)CC=CC(=O)Nc1cc2c(Nc3ccc(F)c(Cl)c3)ncnc2cc1O[C@H]1CCOC1,16.6 µM (active)
18,Fc1cc(-c2cccc3ncc(-c4cnn(C5CCNCC5)c4)nc23)cc(F)c1CN1CCOCC1,20.9 µM (active)
19,C[C@]12CC[C@H](O)CC1=CCC1C2CC[C@]2(C)C(n3cnc4ccccc43)=CCC12 (stereo not given in full),inactive
20,Cc1[nH]nc2ccc(-c3cncc(OC[C@@H](N)Cc4ccccc4)c3)cc12,1.48 µM (active)

row,SMILES,Potency
1,Cn1c2ccccc2c2c3c(c4c5ccccc5n(CCC#N)c4c21)CNC3=O,1.18 µM (active)
2,Cn1c(=O)n(-c2ccc(C(C)(C)C#N)cc2)c2c3cc(-c4cnc5ccccc5c4)ccc3ncc21,0.059 µM (active)
3,O=C(O)C1(Cc2cccc(Nc3nccs3)n2)CCC(Oc2cccc(Cl)c2F)CC1 (stereo not given),1.66 µM (active)
4,CN(c1ncccc1CNc1nc(Nc2ccc3c(c2)CC(=O)N3)ncc1C(F)(F)F)S(C)(=O)=O,5.9 µM (active)
5,CCN(CC)CCCCNc1ncc2cc(-c3cc(OC)cc(OC)c3)c(NC(=O)NC(C)(C)C)nc2n1,16.6 µM (active)
6,O=c1c2ccccc2nc2n1CCc1c-2[nH]c2ccccc12,inactive
7,Nc1ccc(C(=O)c2cc3c(ccc4ccccc43)[nH]2)cc1,3.32 µM (active)
8,O=C(c1ccc(Nc2nccc(-c3cc4ccccc4s3)n2)cc1)N1CCC(N2CCCC2)CC1,18.7 µM (active)
9,CCCNC(=O)Nc1ccc(Oc2ncnc3cc(OC)c(OC)cc23)cc1Cl,inactive
10,C[C@]1(CO)CN(c2cc(C(=O)Nc3ccc4c(c3)-c3c(c(C(N)=O)nn3-c3ccc(F)cc3)CC4)c(Cl)cn2)C[C@@]1(C)CO,13.2 µM (active)
11,Nc1ccccc1NC(=O)c1ccc(CNC(=O)OCc2cccnc2)cc1,2.35 µM (active)
12,COc1c(OCCCN2CCOCC2)ccc2c3n(c(=NC(=O)c4cnc(N)nc4)nc12)CCN3,1.82 µM (active)
13,Nc1nc(-c2nn(Cc3ccccc3F)c3ncccc23)nc(N)c1N1CCOCC1,inactive
14,Cc1cccc(C=NNc2cc(N3CCOCC3)nc(OCCc3ccccn3)n2)c1,16.6 µM (active)
15,CCN1CCN(CC(=O)Nc2ccc(-c3cccc4c(=O)cc(N5CCOCC5)oc34)c3sc4ccccc4c23)CC1,6.62 µM (active)
16,CC[C@@]1(O)C(=O)OCc2c1cc1n(c2=O)Cc2cc3cc(O)ccc3nc2-1,0.0118 µM (active)
17,Cc1cnc(Nc2ccc(F)cc2Cl)nc1-c1c[nH]c(C(=O)N[C@H](CO)c2cccc(Cl)c2)c1,18.7 µM (active)
18,CC[C@@H]1C(=O)N(C)c2cnc(Nc3ccc(C(=O)NC4CCN(C)CC4)cc3OC)nc2N1C1CCCC1,0.0743 µM (active)
19,CC1(C)O[C@@H]2C[C@@H]3[C@H]4C[C@@H](F)C5=CC(=O)C=C[C@]5(C)[C@@]4(F)[C@@H](O)C[C@]3(C)[C@]2(C(=O)CO)O1,inactive
20,CCCCCCCCCC(=O)N[C@@H](Cc1c[nH]c2ccccc12)C(=O)N[C@H](CC(N)=O)C(=O)N[C@@H](CC(=O)O)C(=O)N[C@@H]1C(=O)NCC(=O)N[C@@H](CCCN)C(=O)N[C@@H](CC(=O)O)C(=O)N[C@H](C)C(=O)N[C@@H](CC(=O)O)C(=O)NCC(=O)N[C@H](CO)C(=O)N[C@@H]([C@@H](C)CC(=O)O)C(=O)N[C@@H](CC(=O)c2ccccc2N)C(=O)O[C@@H]1C,inactive
